Assay outcomes: PubChem, several laboratories
A selection: hits, their analogues and other compounds. The true share with any hit is near 1.8%.
PolyA inhibitor: polyadenylation inhibitors in yeast reporter cells, primary screen, luminescence, S. cerevisiae | S. cerevisiae SKY197-pL101 polyadenylation reporter, beta-gal luminescence; efflux-impaired pdr1/pdr3 knockout yeast; score 100 = 6 SD above DMSO | actives 0.02% (n = 300,000) | activity score, % at 12 µM;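 active = lowest replicate activity score at least 50, where 100 means six control SD above control mean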;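 also: yeast exposed to compound for 9 h at 30 °C; higher score means more reporter readthrough which indicates perturbed polyadenylation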
NALP1 inh: NALP1 inflammasome inhibitors in reconstituted yeast, colorimetric, S. cerevisiae, triplicate retest; S. cerevisiae NALP1/ASC/caspase-1 growth, X-gal OD620, 72 h; inhibition, % at 10 µM; actives 0.61% (n = 280,000); in the data active = inhibition mostly above about 24%, no sharp cut-off; inactive = mostly below about 32%
NALP3 yeast inh: NALP3 inflammasome inhibitors in reconstituted yeast, primary screen, luminescence, uHTS | AID 2825, 2010 | Yeast reconstituted NLRP3/ASC/caspase-1, beta-gal luminescence, 24 h | actives 0.39% (n = 330,000) | inhibition, % at 10 µM;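 active = inhibition of 50% or more; inactive = inhibition below 50%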;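 also: plate controls were induced DMSO wells for no effect and uninduced yeast grown without galactose for full effect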
SUMO Mot1 rescue: yeast Mot1-301 growth rescue at high temperature, primary screen, SUMOylation pathway inhibitor project, S. cerevisiae, ATP luminescence, 38.5C. S. cerevisiae Mot1-301 growth rescue; percent above DMSO median, 100 means doubled. growth rescue, % at 18.8 µM. actives 1% (n = 320,000);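 active = every valid replicate shows activation above 250% relative to neutral control wells; inactive = the rest, any valid replicate at or below 250%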;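 also: OY570 slx delta 5 strain wells were the positive control but not used for scaling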
Active calls of the source: *.

How did O=C(CCN1C(=O)C2C3C=CC(C3)C2C1=O)NC1CCCCC1 (stereo unspecified) do in these assays?
PolyA inhibitor: 6; NALP1 inh: 37*; NALP3 yeast inh: 3; SUMO Mot1 rescue: 231

How did COc1ccc(C(=O)NCC2OCCc3ccccc32)cc1 (stereo unspecified) do in these assays?
PolyA inhibitor: 2; NALP1 inh: -10; NALP3 yeast inh: 18; SUMO Mot1 rescue: -14

What do the screens show for `CC(=N\Nc1ccc(Cl)cc1)/C(=N/O)C(=O)Nc1ccccc1`?
PolyA inhibitor: -17; NALP1 inh: 11; NALP3 yeast inh: 20; SUMO Mot1 rescue: 256*

How did O=C(CCN1C(=O)COc2ccccc21)NCCN1CCN(c2ccccc2F)CC1 do in these assays?
PolyA inhibitor: 7; NALP1 inh: 32*; NALP3 yeast inh: 25; SUMO Mot1 rescue: 11

What do the screens show for `O=C(c1ccncc1)N1CCN(C2CCCCC2)CC1`?
PolyA inhibitor: 6; NALP1 inh: -8; NALP3 yeast inh: -6; SUMO Mot1 rescue: 3

What do the screens show for `Cc1ccc(CN2CCN(Cc3cnc(N4CCOCC4)s3)CC2CCO)o1` (stereo unspecified)?
PolyA inhibitor: -8; NALP1 inh: 26*; NALP3 yeast inh: -13; SUMO Mot1 rescue: 11

How did COc1cc(C2C(C#N)=C(C)NC3=C2C(=O)CC(C)(C)C3)cc(OC)c1O (stereo unspecified) do in these assays?
PolyA inhibitor: 14; NALP1 inh: 10; NALP3 yeast inh: -20; SUMO Mot1 rescue: 348*

What do the screens show for `COc1ccc(NC(=O)c2ccc(NC(=O)c3cccs3)cc2)cc1`?
PolyA inhibitor: 10; NALP1 inh: 32; NALP3 yeast inh: 4; SUMO Mot1 rescue: 2

Results for COc1cc(C)c(S(=O)(=O)NCc2ccc3c(c2)OCO3)cc1C ?
PolyA inhibitor: -5; NALP1 inh: 2; NALP3 yeast inh: 14; SUMO Mot1 rescue: 1

Results for Cc1c(C(=O)N2CCCC2)c(S(=O)(=O)NCCc2ccccc2)c(C)n1C ?
PolyA inhibitor: -1; NALP1 inh: 0; NALP3 yeast inh: 6; SUMO Mot1 rescue: 7

What do the screens show for `O=C(/C=C/c1c(Cl)nc2ccccn12)N1CCN(c2ccc(F)cc2)CC1`?
PolyA inhibitor: -4; NALP1 inh: 12; NALP3 yeast inh: 10; SUMO Mot1 rescue: 4

Results for O=c1[nH]c2cc(Br)cnc2nc1/C=C(\O)c1ccc(F)cc1 ?
PolyA inhibitor: -23; NALP1 inh: 6; NALP3 yeast inh: 18; SUMO Mot1 rescue: 338*

How did O=C(Nc1ccc(F)cc1)N1CCN(C(=O)C2CCCO2)CC1 (stereo unspecified) do in these assays?
PolyA inhibitor: -15; NALP1 inh: 34*; NALP3 yeast inh: 29; SUMO Mot1 rescue: 2

Results for Cc1ccc2c(c1)c1c3n2CCN(C(=O)CN2CCN(C)CC2)C3CCC1 (stereo unspecified) ?
PolyA inhibitor: -22; NALP1 inh: 25; NALP3 yeast inh: -14; SUMO Mot1 rescue: 11

Results for CCOC(=O)C1CCCN(S(=O)(=O)c2ccc(Br)c(OC)c2)C1 (stereo unspecified) ?
PolyA inhibitor: -16; NALP1 inh: 7; NALP3 yeast inh: 21; SUMO Mot1 rescue: 3

What do the screens show for `COc1ccc(S(N)(=O)=O)cc1C(=O)OCC(=O)NC(C)(C#N)C1CC1` (stereo unspecified)?
NALP3 yeast inh: 5; SUMO Mot1 rescue: 4

How did COc1ccc2oc(C(=O)OCC(=O)N(Cc3ccccc3)C(C)(C)C)c(C)c2c1 do in these assays?
PolyA inhibitor: -9; NALP1 inh: 9; NALP3 yeast inh: 25; SUMO Mot1 rescue: 20

What do the screens show for `COc1ccc(C2c3[nH]c4ccccc4c3CCN2CCCn2cccn2)c(C)c1C` (stereo unspecified)?
PolyA inhibitor: 6; NALP1 inh: 51*; NALP3 yeast inh: 14; SUMO Mot1 rescue: 4

How did COCCn1nnnc1C(c1cccc(OC)c1OC)N1CCN(C2CCCCC2)CC1 (stereo unspecified) do in these assays?
PolyA inhibitor: 9; NALP1 inh: 0; NALP3 yeast inh: 1; SUMO Mot1 rescue: 36

Results for CN1CCN(CC(=O)N2CCn3c4c(c5cc(C6CCCCC6)ccc53)CCCC42)CC1 (stereo unspecified) ?
NALP1 inh: 22; NALP3 yeast inh: 13; SUMO Mot1 rescue: 500*

What do the screens show for `CN(C(=O)COC(=O)c1cc([N+](=O)[O-])ccc1Sc1ccccc1)C1CCS(=O)(=O)C1` (stereo unspecified)?
PolyA inhibitor: -8; NALP1 inh: 28*; NALP3 yeast inh: 21; SUMO Mot1 rescue: -17

Results for CCOc1ccc(NC(=O)CSc2nnc(C(C)C)n2CC)cc1 ?
PolyA inhibitor: 6; NALP1 inh: 5; NALP3 yeast inh: 12; SUMO Mot1 rescue: -8

What do the screens show for `CCC(=O)Nc1cccc2c1C(=O)N(C)C2=O`?
PolyA inhibitor: 15; NALP1 inh: 2; NALP3 yeast inh: 1; SUMO Mot1 rescue: 229

Results for O=c1[nH][nH]c(-c2ccccc2O)c1C(C[N+](=O)[O-])c1cccc(Cl)c1 (stereo unspecified) ?
PolyA inhibitor: -7; NALP1 inh: 101*; NALP3 yeast inh: 22; SUMO Mot1 rescue: 52

How did Cn1c(=N)c(S(=O)(=O)c2ccccc2)cc2c(=O)n3ccccc3nc21 do in these assays?
NALP1 inh: 8; NALP3 yeast inh: 2; SUMO Mot1 rescue: 311*

Results for CCOc1cccc(CNCCSc2nnnn2C)c1 ?
PolyA inhibitor: -1; NALP1 inh: 27*; NALP3 yeast inh: -10; SUMO Mot1 rescue: -10

Results for CCOc1cc(C2/C(=C(\O)c3cc(C)ccc3C)C(=O)C(=O)N2CCN(C)C)ccc1O (stereo unspecified) ?
PolyA inhibitor: -14; NALP1 inh: 40*; NALP3 yeast inh: -4; SUMO Mot1 rescue: 8

Results for CCOC(=O)c1ccc(Oc2c(C)oc3c(CN4CCN(C)CC4)c(O)ccc3c2=O)cc1 ?
PolyA inhibitor: -10; NALP1 inh: 3; NALP3 yeast inh: 17; SUMO Mot1 rescue: 357*

How did Cc1ccc(NC(=S)N(CCN(C)C)Cc2cc3cc(C)ccc3[nH]c2=O)cc1 do in these assays?
PolyA inhibitor: 0; NALP1 inh: 18*; NALP3 yeast inh: 8; SUMO Mot1 rescue: -8

What do the screens show for `Cc1ccc(NS(=O)(=O)c2ccc(NS(=O)(=O)c3cccs3)cc2)cc1`?
PolyA inhibitor: 2; NALP1 inh: 8; NALP3 yeast inh: 13; SUMO Mot1 rescue: 302*

What do the screens show for `CCCOc1ccccc1NC(=O)/C=C/C(N)=O`?
PolyA inhibitor: -16; NALP1 inh: 59*; NALP3 yeast inh: 33; SUMO Mot1 rescue: 293

How did O=C(COc1ccc(S(=O)(=O)N2CCOCC2)cc1Cl)NC1CCCCC1 do in these assays?
PolyA inhibitor: -3; NALP1 inh: 6; NALP3 yeast inh: 7; SUMO Mot1 rescue: 338*

Results for O=C(COc1ccccc1)NNC(=O)c1cccs1 ?
PolyA inhibitor: inconclusive; NALP1 inh: 7; NALP3 yeast inh: -4; SUMO Mot1 rescue: -21

How did COc1ccc(/C=N/NC(=O)Nc2cccc3nsnc23)cc1 do in these assays?
PolyA inhibitor: -7; NALP1 inh: 19; NALP3 yeast inh: 6; SUMO Mot1 rescue: -7

What do the screens show for `COc1cc(/C=C2/CCC/C(=C\c3cc(O)c(OC)c(Cl)c3)C2=O)cc(Cl)c1O`?
PolyA inhibitor: -21; NALP1 inh: 24*; NALP3 yeast inh: 18; SUMO Mot1 rescue: 16
